# Measurements published in ChEMBL document CHEMBL1157539, “Thousands of chemical starting points for antimalarial lead identification” (Nature, 2010).
# Tested on: HepG2
# Experiment: GSK_TCMDC: Percent inhibition of human HepG2 cell line. Test compounds present at 10uM.
# Format: functional
row,SMILES,Inhibition
1,Cc1cc(O)c(CN(C)Cc2ccc(N(C)C)cc2)cc1C(C)C,3%
2,Cc1cc(N2CCCC2)nc(Nc2ccc(NC(=O)C(C)C)cc2)n1,40%
3,CC(=O)Nc1ccc(OCCCN(Cc2ccccc2OC(F)(F)F)c2ccc(C(F)(F)F)c(C#N)c2)c(Cl)c1,5%
4,Cc1ccc(NC(=O)c2cccc(CN3CCCN(CC4CCCCC4)CC3)c2)cc1F.O=C(O)C(F)(F)F,22%
5,Cc1ccc(NC(=O)c2ccc3ncccc3c2)cc1OC1CCN(Cc2ccsc2)C1.O=C(O)C(F)(F)F (configuration not stated),5%
6,Cc1cccn2c(=O)c3cc(C(=O)NCCc4ccccc4)c(=N)n(CCCOC(C)C)c3nc12,19%
7,CS(=O)(=O)c1cccc(-c2ccc3oc(C(N)=O)c(NC(=O)c4cccs4)c3c2)c1,11%
8,COc1ccc(CNc2ncc(-c3ccsc3)c(-c3nccs3)n2)cc1OC,10%
9,CC(=O)c1cccc2[nH]c(C(=O)NC3CCC(CCN4CCc5ccc(C#N)cc5C4)CC3)cc12.Cl (configuration not stated),12%
10,CCc1ccc(CNCC(CCNc2cc(=O)c3ccccc3[nH]2)NCc2cc(Br)cc(Br)c2)o1 (configuration not stated),0%
11,CC(C)(CNC(=O)/C=C/c1ccc(Cl)c(Cl)c1)CNc1cc(=O)c2ccccc2[nH]1,0%
12,FC(F)(F)c1ccc2[nH]c(-c3ccc(-c4ccc(CN5CCN(c6cnccn6)CC5)cc4)s3)nc2c1.O=C(O)C(F)(F)F,23%
13,Cl.O=C(Nc1ccc(C(=O)Nc2ccc(C3=NCCN3)cc2)cc1)Nc1ccc(C2=NCCN2)cc1,0%
14,CCc1ccc(C(=O)Nc2cccc(CN3CCCN(Cc4ccc(O)cc4)CC3)c2)cc1.O=C(O)C(F)(F)F,11%
15,CC(=O)Nc1ccc(NC(=O)c2cc(-c3ccc(C)cc3O)n[nH]2)cc1,0%
16,CCc1ccc(-c2cnc(N)c3cc(-c4ccnc(N)n4)ccc23)cc1,37%
17,Cc1ccc(O)c(C(=O)c2cnc3c(c2)c(-c2ccc(F)cc2)c(C#N)c(=O)n3C)c1,17%
18,COc1ccc(NC(=O)N2CCN(CCCCCNC(=O)/C=C/c3ccc(C(F)(F)F)cc3)CC2)cc1Cl,25%
19,Nc1ncnc2cc(-c3cccc(S(N)(=O)=O)c3)sc12,13%
20,CCN(CC)CCOc1ccc(C(O)(C#CC(O)(c2ccc(C)cc2)c2ccc(OCCN(CC)CC)cc2)c2ccc(C)cc2)cc1 (configuration not stated),94%
21,N#Cc1cc(C(=O)Nc2ccccc2)c(N)nc1SCC(=O)Nc1ccc(Br)cc1,11%
22,Cc1cc(Nc2ccncc2)n2nc(C)c(-c3ccc(Cl)cc3)c2n1,0%
23,COc1cc2nc(Nc3ccc4c(c3)OCCO4)nc(N)c2cc1OC.Cl,13%
24,COc1cccc(-c2csc(C(=O)NCC3CCN(Cc4ccc(C(C)C)cc4)C3)c2)c1.O=C(O)C(F)(F)F (configuration not stated),35%
25,CS(=O)(=O)CCNCc1nc(-c2ccc3c(Nc4ccc(Oc5ccccn5)cc4)ccnc3c2)cs1,9%
26,CN1CCCc2ccc(NC(=O)Nc3ccc(-c4ccccc4)cc3)cc2C1,23%
27,COc1cc(C=CC(=O)N2CCC(CCN3CCC(c4c[nH]c5ccccc45)CC3)CC2)cc(OC)c1,39%
